Source: ChEMBL document CHEMBL3988442, “University of Dundee, Small-Polar-MMV Screening Library” (2021)
In all, about 48,000 compounds went through this assay and about 13,000 (27%) showed an effect of 50% or more. This is one part of the list.

The compounds below were run on Wolbachia pipientis (assay: Anti-Wolbachia Cell-Based Screen). Conditions: 5 µM.
Format: functional
Parameters: scale not given: in the data most compounds retested in dose-response had high values

| Structure (SMILES) | Percent Effect |
| --- | --- |
| Cc1nc(CN2CCCC(Cn3cc(CCO)nn3)C2)c[nH]1 (configuration not stated) | 12.54% |
| Cc1cc(Cn2cncc(Br)c2=O)on1 | 0.4664% |
| CC(C)C(=O)N1CCC(C2C(=O)Nc3ccccc32)CC1 (configuration not stated) | -15.74% |
| CC(=O)N1CCO[C@@H]2CN(Cc3ccccc3Cl)C[C@@H]2C1.O=C(O)C(F)(F)F | 111.8% |
| Cc1nn(C)c(C)c1CN1CCCC(c2ccc(C(=O)O)cc2)C1 (configuration not stated) | 16.04% |
| CCN1CCC(CNC(=O)C2(c3cccc(C)c3)CC2)C1 (configuration not stated) | -3.143% |
| Cc1ccc(CN2CC[C@@H](O)[C@@H]2Cc2ccccc2)o1.O=C(O)C(F)(F)F | 1.325% |
| Cn1ccnc1CN1CCCC(Cc2ccccn2)C1 (configuration not stated) | -12.05% |
| COCCN1CCC(Cc2cncc(-c3ccc(C(=O)O)cc3)n2)CC1 | 112% |
| COc1cc(CNCCNC(=O)c2ccc(O)cc2)ccc1SC | -8.251% |
| CNCCNc1ccc(-c2nc(-c3cccc(OC)c3OC)no2)cn1 | -9.505% |
| Cc1ccc2oc(=O)n(CCC(=O)N3CCCC4(CNC(=O)O4)C3)c2c1 (configuration not stated) | -2.854% |
| CN1CCCCC1c1nc(Cc2cccc(F)c2)no1 (configuration not stated) | -5.711% |
| COc1ccc(CCNC(=O)Nc2cc(C)nn2C)cc1 | -34.88% |
| COc1ccc2cccc(CC(=O)NCc3n[nH]c(=O)[nH]3)c2c1 | 5.869% |
| O=C(NCC1CCCCC1)N1C[C@H]2C[C@H](C(=O)N3CCOCC3)[C@@H](C1)O2 | -10.09% |
| CCc1nc(N)nc(N2CCCC3(CCOCC3)C2)c1C | 10.4% |
| Cc1ccccc1S(=O)(=O)N1CCCCC1c1ccn[nH]1 (configuration not stated) | 0.4281% |
| Cc1nc(CN2C(=O)CCC23CCN(Cc2cccn2C)CC3)cs1.O=C(O)C(F)(F)F.O=C(O)C(F)(F)F | 110.4% |
| FC(F)(F)c1ccc(-c2n[nH]c3c2CN(CC2CCOC2)CC3)cc1 (configuration not stated) | 2.824% |
| COC(=O)COc1c(F)cc(Br)cc1C(C)=O | 110.5% |
| CN(Cc1cc(-c2ccccc2)no1)C1CCCN(c2cccnn2)C1 (configuration not stated) | -1.752% |
| O=C([C@H]1COC[C@H]2CN(C3CCCC3)C[C@H]21)N1CCOCC1 | -18.92% |
| CN(Cc1ccc(N(C)C)cc1)C(=O)CS(=O)(=O)c1ccc(Cl)cc1 | -13.85% |

| Structure (SMILES) | Percent Effect |
| --- | --- |
| Fc1cnc(N2CCn3cc(CNc4ccccn4)nc3C2)nc1.O=C(O)C(F)(F)F.O=C(O)C(F)(F)F | -14.44% |
| O=C(C1CC1)N1C[C@H]2CCCN(S(=O)(=O)c3cccc(F)c3)[C@H]2C1 | 149% |
| Cc1nc2c(c(N3CCCC(OCc4ccccn4)C3)n1)CCNCC2 (configuration not stated) | 98.85% |
| COC1CCCOC12CCN(C(=O)c1ccc3[nH]nnc3c1)CC2 (configuration not stated) | 104.9% |
| COCCN1CCN(CC(=O)NC2(C#N)CCCC2)CC1 | 5.801% |
| Cc1nnc(C(C)N2CCN(Cc3ccc4c(c3)OCO4)CC2)o1 (configuration not stated) | 12.94% |
| Cc1cnn(C2CN(Cc3nnc(-c4ccccc4Cl)o3)C2)c1 | 0.6902% |
| CO[C@H]1COCCN(C(=O)c2ccc(C#N)cc2)C1 | 6.544% |
| O=C(O)C(F)(F)F.O=S(=O)(C1CC1)N1CCC2(CCN(Cc3nccs3)CC2)CC1 | -4.722% |
| Cn1nnnc1SCCNC(=O)CC1CCc2ccccc21 (configuration not stated) | 1.963% |
| CCc1nccn1C1CCCN(C(=O)c2cncn2-c2ccccc2)C1 (configuration not stated) | -5.728% |
| CN(Cc1nc2ccsc2c(=O)[nH]1)CC1CCCCC1 | -1.437% |
| CCC(CO)N(Cc1cccs1)C(=O)Cc1ccncc1 (configuration not stated) | -5.56% |
| O=C1NCCCC12CCN(S(=O)(=O)N1CCOCC1)C2 (configuration not stated) | -15.95% |
| O=C(NCC1CCOCC1)[C@H]1C[C@@H]2CCN(c3nncs3)C[C@@H]2O1.O=C(O)C(F)(F)F | 99.44% |
| COc1ccc(CCCC(=O)N2CCCC(n3cncn3)C2)cc1 (configuration not stated) | -28.74% |
| Cn1cc(-c2ncnc3c2CCN(C(=O)c2cnccn2)CC3)cn1 | 113% |
| Cc1nc(CN2C[C@@H](CN3CCOCC3)[C@@H](CO)C2)c2ccccn12 | 6.539% |
| Cc1nc2c(c(N3CCCOCC3)n1)CCN(c1nccs1)CC2 | 108.7% |
| Cn1c(CN2CCN(c3cccnc3)CC2)cc2ccccc21 | 39.54% |
| CNCc1cn(CC2CCN(CC(C)(C)CN3CCCC3)CC2)nn1 | -11.44% |
| Cn1nc2c(cc1=O)CN(CC(=O)Nc1cc(C(C)(C)C)no1)CC2 | 4.087% |
| CCN(CC)C(=O)NCCc1ccn(-c2ccccc2)n1 | 134.9% |
| COc1ccc(CN(C)CC2(O)CCN(C(=O)c3cccn3C)C2)cc1 (configuration not stated) | -15.88% |

| Structure (SMILES) | Percent Effect |
| --- | --- |
| CC(C)c1cc(NC(=O)c2cccnc2)[nH]n1 | 108.7% |
| Cn1c(C(=O)N2CCC(C(=O)N3CCCC3)CC2)c(Cl)c2ccccc21 | 1.615% |
| CC(=O)NCCNC(=O)c1ccc(C)c(-n2cccc2)c1 | 112.1% |
| C[C@@H]1CN(c2ccc(C#N)cn2)CC[C@@]1(O)C1CCOCC1 | 124% |
| CC(C)(N)c1nc(C(F)F)cc(=O)[nH]1.Cl | 0.5685% |
| Cc1nc(C2CCN(C(=O)c3cnc(N(C)C)nc3)CC2)c2sccn12 | 121.8% |
| O=C(C1CCOc2ccccc21)N1CCOc2ccc(F)cc21 (configuration not stated) | 2.761% |
| Cc1nc(N(C)C)ncc1C(=O)NCCc1csc(-c2cnccn2)n1 | -3.2% |
| COc1ccccc1CN1CC[C@]2(C[C@H](OC)CO2)C1.O=C(O)C(F)(F)F | 9.484% |
| COC(=O)C1CCCN1C(=O)c1ccc(-n2nc(C)cc2C)cc1 (configuration not stated) | -11.77% |
| Cc1cc(C2CCCN2C(=O)c2cc3c(s2)CCC3)on1 (configuration not stated) | 4.731% |
| Cc1nc(NCCSc2nnc(C)s2)c2cccnc2n1 | -15.89% |
| N#Cc1ccc(CN2C[C@@H]3OCC(=O)N[C@@H]3C2)cc1 | -14.55% |
| CC(C)OC(=O)N1CCC(Cc2cccc(C(N)=O)c2)C1 (configuration not stated) | 0.346% |
| CS(=O)(=O)NC1(CCc2ccc(NC(=O)C3CC3)nc2)CCCCC1 | 95.32% |
| CCc1nc(C)c([C@H]2CN(C)C[C@@H]2C(=O)Nc2cccc3cn[nH]c23)[nH]1 | -9.056% |
| CC(C)C(NCc1ccc(Cn2cncn2)cc1)c1ccccc1 (configuration not stated) | 124.9% |
| CC(C1CC1)N(CC(=O)NC(=O)NC1CC1)C1CC1 (configuration not stated) | -6.692% |
| Cc1cccc(NCCOc2cccc(C#N)c2)c1C(N)=O | -11.96% |
| Cc1cc(C(=O)N[C@@H]2CCNC[C@H]2O)ccc1Cl | -15.13% |
| Cc1ccccc1CN1C[C@@H]2OCC(=O)N(CC(N)=O)[C@@H]2C1 | -9.838% |
| CNC(=O)COc1c(F)cc(Br)cc1C(C)=O | 112.4% |
| Cc1nn(C)c(C)c1CN(C)S(=O)(=O)c1c(C)n[nH]c1C | 32.27% |
| COc1ccc(C2=CCN(C(=O)CN(C)Cc3ccoc3)CC2)cc1 | 39.3% |
